Among all 310,000 compounds or so, about 14,000 (4.5%) showed an effect of 50% or more. The effect is printed as a negative number. This excerpt belongs to a sample that is enriched for strong results.
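Further: peak tail current of the secondary pulse compared with the same well before compound.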

The target of this experiment is human ether-à-go-go-related gene (hERG) potassium channel (human, UniProt Q12809). Description: primary screen, population patch clamp on CHO cells stably expressing hERG; higher = less effect of the substance.
Sequence of human ether-à-go-go-related gene (hERG) potassium channel (Q12809 whole entry, looked up): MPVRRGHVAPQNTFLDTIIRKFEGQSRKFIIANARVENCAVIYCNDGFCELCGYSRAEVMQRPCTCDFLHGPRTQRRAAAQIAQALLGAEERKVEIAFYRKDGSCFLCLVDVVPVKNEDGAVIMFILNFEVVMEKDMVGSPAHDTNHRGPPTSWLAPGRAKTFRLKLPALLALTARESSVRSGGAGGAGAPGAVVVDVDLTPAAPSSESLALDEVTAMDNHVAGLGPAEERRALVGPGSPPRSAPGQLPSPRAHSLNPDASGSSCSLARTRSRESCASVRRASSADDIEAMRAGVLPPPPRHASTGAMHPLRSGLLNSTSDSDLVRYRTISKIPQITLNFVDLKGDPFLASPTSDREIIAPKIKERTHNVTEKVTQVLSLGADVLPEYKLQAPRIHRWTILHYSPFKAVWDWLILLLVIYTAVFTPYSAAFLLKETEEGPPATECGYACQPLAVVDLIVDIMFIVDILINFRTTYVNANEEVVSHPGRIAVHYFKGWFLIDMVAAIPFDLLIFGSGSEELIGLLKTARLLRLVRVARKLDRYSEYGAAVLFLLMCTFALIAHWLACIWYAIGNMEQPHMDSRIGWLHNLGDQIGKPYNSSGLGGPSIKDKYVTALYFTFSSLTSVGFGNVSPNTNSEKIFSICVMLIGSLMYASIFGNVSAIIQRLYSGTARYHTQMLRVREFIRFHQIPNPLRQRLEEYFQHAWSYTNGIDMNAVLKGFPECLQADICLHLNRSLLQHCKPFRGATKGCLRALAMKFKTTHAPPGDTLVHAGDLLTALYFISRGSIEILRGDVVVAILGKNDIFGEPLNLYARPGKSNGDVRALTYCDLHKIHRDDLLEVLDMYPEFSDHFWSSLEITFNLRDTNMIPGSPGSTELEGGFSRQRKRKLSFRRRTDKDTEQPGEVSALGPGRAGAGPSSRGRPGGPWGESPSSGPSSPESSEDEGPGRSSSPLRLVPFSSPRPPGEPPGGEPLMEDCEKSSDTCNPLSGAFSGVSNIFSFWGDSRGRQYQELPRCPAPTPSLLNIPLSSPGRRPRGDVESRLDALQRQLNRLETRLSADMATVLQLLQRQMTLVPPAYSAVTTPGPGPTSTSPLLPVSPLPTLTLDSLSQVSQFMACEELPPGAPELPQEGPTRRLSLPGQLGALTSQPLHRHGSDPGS
Consider `N#CCSc1nnc(-c2ccccc2O)n1Cc1ccccc1`, for which the “hERG current change (%, negative = inhibition) at 10uM” value is 5.13%.
With `COc1ccccc1NC(=O)CSc1nc(=O)n(CCN(C)C)c2c1CCCC2` the figure was -40.4%; with `COc1ccc(-c2nnc(OCc3nc4ccccc4n3C)c3ccccc23)cc1`, -40.2%.
Turning to `CC(=O)N1CCc2cc(N=NC3=C(O)CCCC3=O)ccc21`, the “hERG current change (%, negative = inhibition) at 10uM” value is reported as 9.61%.
Under `COC(=O)c1ccc(-c2ccc(/C=N/N3C(=O)C4C5C=CC(CC5)C4C3=O)o2)cc1` (stereo not shown) stands -16.1%.
As to `Nc1n[nH]c(N)c1N=Nc1ccc(Cl)cc1Cl`, the “hERG current change (%, negative = inhibition) at 10uM” value worked out at 19.1%.
For `Cc1cccc(NC(=O)c2sc3nc4c(c(-c5ccco5)c3c2N)CCC4)c1`, the “hERG current change (%, negative = inhibition) at 10uM” value was -3.19%.
With `Cc1ccc(CNC(=O)CSc2nc3[nH]ncc3c(=O)[nH]2)cc1` the figure was 4.89%; with `COc1ccc(CNC(=O)C[C@H]2C(=O)N(C3CCCCC3)C[C@@H]2Cc2ccccc2)cc1`, -5.71%; with `O=C(c1ccc(OC2CCN(C/C=C/c3ccc(F)cc3)CC2)cc1)N1CCCCC1`, -64.9%.
Take `CCCOc1ccc(C2/C(=C(/O)c3ccccc3)C(=O)C(=O)N2CCCN(C)C)cc1OC` (stereo not shown): the “hERG current change (%, negative = inhibition) at 10uM” value is given as 5.35%.
For `O=C1c2ccccc2C(=O)N1Cc1ccccc1F`, the “hERG current change (%, negative = inhibition) at 10uM” value was found to be 13%.
On to `CN(C)CCN(C(=O)c1ccc(S(=O)(=O)N(C)c2ccccc2)cc1)c1nc2ccc(Cl)cc2s1.Cl`, for which the “hERG current change (%, negative = inhibition) at 10uM” value is reported as -13%.
As for `COc1ccc(/C=C/C(=O)NC(=S)NN2CCCCC2c2cccnc2)cc1` (stereo not shown), the “hERG current change (%, negative = inhibition) at 10uM” value is recorded as -26.9%.
For the molecule `O=[N+]([O-])c1ccc(NC(=S)N2CCN(c3ccc(F)cc3)CC2)cc1`, the “hERG current change (%, negative = inhibition) at 10uM” value is 3.73%.
On to `O=C(CN1CCN(C(=O)c2cccc(F)c2)CC1)Nc1ccccc1F`, for which the “hERG current change (%, negative = inhibition) at 10uM” value was -70.1%.
Consider `CCOC(=O)N1CCN(C(=O)C2CCN(Cc3ccc(O)c(OCC)c3)CC2)CC1.O=C(O)C(=O)O`, for which the “hERG current change (%, negative = inhibition) at 10uM” value is reported as 20.2%.
Turning to `CC(NC(=O)c1cccc(N(C)C)c1)c1ccc(-n2ccnc2)cc1` (stereo not shown), the “hERG current change (%, negative = inhibition) at 10uM” value is -68.3%.
As to `CC(=O)N1c2ccc([N+](=O)[O-])cc2NC(=O)CC1C` (stereo not shown), the “hERG current change (%, negative = inhibition) at 10uM” value is listed as 22.2%.
Regarding `O=C(Cc1ccc([N+](=O)[O-])cc1)N1CCCc2ccccc21`, the “hERG current change (%, negative = inhibition) at 10uM” value is listed as -41.1%.
For `O=C(c1ccc(CS(=O)c2ccccc2Cl)o1)N1CCN(c2ccccc2)CC1` (stereo not shown), the “hERG current change (%, negative = inhibition) at 10uM” value is reported as -38.2%.
Consider `COc1ccc(OC)c(S(=O)(=O)N2CCC(c3nc4ccccc4[nH]3)CC2)c1`, for which the “hERG current change (%, negative = inhibition) at 10uM” value was -55.7%.
Under `CC(C)(C)n1cnc2cc(NCc3ccc(Br)cc3)ccc21` stands -69.2%; under `CC(CNC(=O)c1ccccc1[N+](=O)[O-])NC(=O)c1ccccc1[N+](=O)[O-]` (stereo not shown), 1.57%.
With `O=C(NCCCc1ccccc1)c1ccc(CS(=O)Cc2ccccc2Cl)o1` (stereo not shown) the figure was -76.2%.
For `O=C(c1nc2ccccn2c1CNCCCn1cccn1)N1CCCC1`, the “hERG current change (%, negative = inhibition) at 10uM” value is on record as -12.1%.
`C=CCOC(=O)C1=C(C)NC(=O)NC1c1ccc2c(c1)OCO2` (stereo not shown): the “hERG current change (%, negative = inhibition) at 10uM” value was -11.9%.
On to `O=C(O)C1Sc2[nH]c(=O)sc2C2c3cc(Cl)ccc3OC(=O)C12` (stereo not shown), for which the “hERG current change (%, negative = inhibition) at 10uM” value came out at 14.5%.
On to `CCCn1c(=O)c2c(nc3n2CCN3Cc2ccco2)n(C)c1=O`, for which the “hERG current change (%, negative = inhibition) at 10uM” value is reported as -5.94%.
For `CN(CCNC(=O)C1CCCN(c2ncnc3c2nc2n3CCCCC2)C1)Cc1ccccc1` (stereo not shown), the “hERG current change (%, negative = inhibition) at 10uM” value was -29.1%.
With `O=[N+]([O-])c1ccc2c(c1)ncn2-c1ccccc1` the figure was -21.6%; with `CCCCCCn1c(O)c(C(C)=NC)c(=O)[nH]c1=O`, 1.56%; with `Nc1ccc2c(c1)-c1ccccc1S(=O)(=O)N2`, 11.1%.
In the case of `c1ccc(Cn2ccnc2)cc1`, the “hERG current change (%, negative = inhibition) at 10uM” value is on record as 19.6%.
Consider `Cc1cccc(C)c1NC(=O)c1cc2c(=O)c3ccccc3oc2nc1C(F)(F)F`, for which the “hERG current change (%, negative = inhibition) at 10uM” value is recorded as -3.38%.
Under `Nc1[nH]n2c(=O)c3c(nc2c1N=Nc1ccccc1)CCCC3` stands -54.3%.
For the molecule `S=c1[nH]c(-c2ccccc2)cs1`, the “hERG current change (%, negative = inhibition) at 10uM” value was 66.4%.
Regarding `COc1ccc(CN(CC(=O)NCc2ccc(F)cc2)C(=O)c2csnn2)cc1`, the “hERG current change (%, negative = inhibition) at 10uM” value is given as -58.5%.
Turning to `CCCCn1c(O)c(C(C)=NC(C)c2ccccc2)c(=O)[nH]c1=O` (stereo not shown), the “hERG current change (%, negative = inhibition) at 10uM” value is given as -22.3%.
In the case of `C[C@@H](CO)NC(=O)c1ccc2c3n(nc2c1)-c1ccc(Cl)cc1CO3`, the “hERG current change (%, negative = inhibition) at 10uM” value is -1.96%.
With `CC(C)OC(=O)/C(C#N)=C/c1cn(Cc2ccccc2)c2ccccc12`, the “hERG current change (%, negative = inhibition) at 10uM” value was -6.73%.
`CC(C)(C(N)=O)N1CCN(c2ncc(C(F)(F)F)cc2Cl)CC1`: the “hERG current change (%, negative = inhibition) at 10uM” value is -42.4%.
Under `Cc1ccc(C(=O)NC(C(=O)Nc2ccccc2)c2ccccc2)cc1` (stereo not shown) stands 19.7%.
Take `CCOC(=O)c1oc2ccc(OC)cc2c1NC(=O)CN1CCN(C)CC1.Cl`: the “hERG current change (%, negative = inhibition) at 10uM” value was -5.54%.
With `COc1ccc(CCC(=O)N2CCN(c3ccccc3)CC2)cc1OC` the figure was 14%; with `COc1ccc(C(=O)N2CCC(n3c(C)nc4cc(F)ccc43)CC2)cc1`, -73.4%.
As to `COc1ccc(S(=O)(=O)NCc2ccccn2)cc1NC(=O)c1ccc(Cl)cc1`, the “hERG current change (%, negative = inhibition) at 10uM” value is -68.8%.
Consider `O=C1c2ccccc2NC(c2cccc(F)c2)N1Cc1ccccc1` (stereo not shown), for which the “hERG current change (%, negative = inhibition) at 10uM” value was -71.1%.
In the case of `CC(=O)c1ccc(N2CCN(C(=O)Nc3ccc(Cl)cc3)CC2)cc1`, the “hERG current change (%, negative = inhibition) at 10uM” value is reported as -8.35%.
On to `Cc1cccc(C(=O)NCCCNC(=O)c2cccc(C)c2)c1`, for which the “hERG current change (%, negative = inhibition) at 10uM” value is -3.67%.
Consider `CCC(C)c1ccc(NC(=O)C2CC2)cc1` (stereo not shown), for which the “hERG current change (%, negative = inhibition) at 10uM” value is recorded as 5.22%.
Turning to `CC(=O)c1c(N2CCN(c3ccccn3)CC2)nc(=S)n(-c2ccccc2)c1C`, the “hERG current change (%, negative = inhibition) at 10uM” value is listed as -32.3%.
Regarding `O=C(NCCCn1ccnc1)/C(=C\c1ccccc1F)NC(=O)c1ccccc1`, the “hERG current change (%, negative = inhibition) at 10uM” value was -75%.
On to `CCOc1ccc(C(=O)C[n+]2cccc3cc(C)ccc32)cc1.[Br-]`, for which the “hERG current change (%, negative = inhibition) at 10uM” value was found to be -47.9%.
For `CCOC(=O)c1cnc2c(C)cccc2c1NCCc1ccc(OC)c(OC)c1`, the “hERG current change (%, negative = inhibition) at 10uM” value is given as -66.9%.

The values above are taken from publication PMC4336329 (PLoS ONE, 2015).
